Assay results reported in PubChem BioAssay (Tox21).
Several values for one entry are separate records, joined by “and”; a condition that tells them apart may be missing. Equal entries are not always repeated. Inconclusive results are not listed. Some compounds were tested as several samples or in several runs, with calls that do not always agree. Activity calls are given as the source filed them. Unless noted, calls come from the whole dose curve; as a rule, active = well fitted curve in the direction sought with a large enough effect in the repeat runs; inconclusive = weak or mixed curves; inactive = no such curve, though single readings can be large; an effect the other way counts as inactive or inconclusive.

Key:
[1] = qHTS assay to identify small molecule agonists of the androgen receptor (AR) signaling pathway in the presence of an antagonist - cell viability counter screen (AID 1259379); note: series mostly up to about 92 µM; nearly all actives have a fitted effect of over 25% in size
Outline: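 MDA-kb2 human breast carcinoma cells (stable MMTV-luciferase, AR/GR responsive) were seeded 3,000 cells/well, pre-incubated 5 hr at 37C without CO2, then given 3.0uM nilutamide and compounds at 15 concentrations for 16 hr. Viability was read by CellTiter-Fluor fluorescence.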

[2] = qHTS assay to identify small molecule agonists of the estrogen receptor beta (ER-beta) signaling pathway - cell viability counter screen (AID 1259380); note: nearly all actives have a fitted effect of over 30% in size; note: potency is the fitted concentration of half-maximal effect
Outline: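 ER-beta-UAS-bla HEK293T cells in medium with 2% charcoal-stripped FBS were preincubated 6 hr at 37C, dosed with compound in DMSO for 16 hr, then after the bla read, CellTiter-Glo was added for 30 min at room temperature; luminescence recorded.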

[3] = qHTS assay to identify small molecule antagonists of the estrogen receptor beta (ER-beta) signaling pathway - cell viability counter screen (AID 1259382); note: nearly all actives have a fitted effect of over 55% in size; note: potency is the fitted concentration of half-maximal effect
Outline: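 ER-beta-UAS-bla HEK293T cells (2,000/well, 2% charcoal-stripped FBS) were pre-incubated 6 hr at 37C, then given compound plus 1nM final 17-beta-estradiol for 16 hr. Viability was read in the same wells by CellTiter-Glo luminescence after 30 min at room temperature.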

[4] = biological target: Thyrotropin receptor (Homo sapiens) (UniProt P16473); experiment: qHTS assay to identify small molecule antagonists of the thyroid stimulating hormone receptor (TSHR) signaling pathway (AID 1259385; calls by dose curve; note: nearly all actives have a fitted effect of over 20% in size)
Sequence of Thyrotropin receptor (Homo sapiens) (P16473 whole entry, looked up): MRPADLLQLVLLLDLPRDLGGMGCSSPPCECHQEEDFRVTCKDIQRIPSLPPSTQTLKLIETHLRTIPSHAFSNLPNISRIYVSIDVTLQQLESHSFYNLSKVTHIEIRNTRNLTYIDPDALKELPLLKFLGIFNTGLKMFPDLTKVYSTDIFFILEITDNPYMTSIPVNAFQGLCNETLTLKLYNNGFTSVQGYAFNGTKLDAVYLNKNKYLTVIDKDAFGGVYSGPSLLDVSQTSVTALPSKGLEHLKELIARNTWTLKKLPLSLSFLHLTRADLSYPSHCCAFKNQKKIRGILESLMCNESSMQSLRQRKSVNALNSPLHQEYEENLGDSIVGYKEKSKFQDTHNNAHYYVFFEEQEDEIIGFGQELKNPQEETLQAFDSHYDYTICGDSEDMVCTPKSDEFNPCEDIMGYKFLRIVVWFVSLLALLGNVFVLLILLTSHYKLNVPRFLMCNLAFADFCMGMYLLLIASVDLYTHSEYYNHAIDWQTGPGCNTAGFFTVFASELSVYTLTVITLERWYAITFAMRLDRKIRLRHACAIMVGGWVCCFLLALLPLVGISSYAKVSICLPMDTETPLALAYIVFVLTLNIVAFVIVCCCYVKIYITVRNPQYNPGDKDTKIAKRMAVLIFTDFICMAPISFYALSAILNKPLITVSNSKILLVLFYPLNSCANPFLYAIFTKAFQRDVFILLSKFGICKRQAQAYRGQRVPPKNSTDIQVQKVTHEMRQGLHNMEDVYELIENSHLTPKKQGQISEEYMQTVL
Outline: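 TSHR-HEK293 cells (800/well) plated 18 h, then compounds with Ro20-1724 and TSH at 1.5 ng/mL final, 30 min at room temperature. cAMP quantified by HTRF (cAMP-d2/anti-cAMP-cryptate, 1 h); 15 concentrations in triplicate.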

[5] = qHTS assay to identify small molecule agonists of the estrogen receptor alpha (ER-alpha) signaling pathway in the presence of an antagonist - cell viability counter screen (AID 1259386);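 note: cells exposed to compounds for 22 h at 37 °C before the viability read; nearly all actives have a fitted effect of over 30% in size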; note: potency is the fitted concentration of half-maximal effect
Outline: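 VM7Luc4E2 cells (endogenous full-length ER-alpha, 4×ERE-luciferase) were held 5 days in phenol red-free medium with 10% charcoal-stripped FBS, plated, then given 10.0nM ICI-182,780 and compounds at 15 concentrations for 22hr at 37C; viability read by CellTiter-Fluor fluorescence.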

[6] = biological target: Progesterone receptor (Homo sapiens) (UniProt P06401); experiment: qHTS assay to identify small molecule agonists of the progesterone receptor (PR) signaling pathway (AID 1346784; calls by dose curve; note: nearly all actives have a fitted effect of over 30% in size; note: potency is the fitted concentration of half-maximal effect)
Sequence of Progesterone receptor (Homo sapiens) (P06401 whole entry, looked up): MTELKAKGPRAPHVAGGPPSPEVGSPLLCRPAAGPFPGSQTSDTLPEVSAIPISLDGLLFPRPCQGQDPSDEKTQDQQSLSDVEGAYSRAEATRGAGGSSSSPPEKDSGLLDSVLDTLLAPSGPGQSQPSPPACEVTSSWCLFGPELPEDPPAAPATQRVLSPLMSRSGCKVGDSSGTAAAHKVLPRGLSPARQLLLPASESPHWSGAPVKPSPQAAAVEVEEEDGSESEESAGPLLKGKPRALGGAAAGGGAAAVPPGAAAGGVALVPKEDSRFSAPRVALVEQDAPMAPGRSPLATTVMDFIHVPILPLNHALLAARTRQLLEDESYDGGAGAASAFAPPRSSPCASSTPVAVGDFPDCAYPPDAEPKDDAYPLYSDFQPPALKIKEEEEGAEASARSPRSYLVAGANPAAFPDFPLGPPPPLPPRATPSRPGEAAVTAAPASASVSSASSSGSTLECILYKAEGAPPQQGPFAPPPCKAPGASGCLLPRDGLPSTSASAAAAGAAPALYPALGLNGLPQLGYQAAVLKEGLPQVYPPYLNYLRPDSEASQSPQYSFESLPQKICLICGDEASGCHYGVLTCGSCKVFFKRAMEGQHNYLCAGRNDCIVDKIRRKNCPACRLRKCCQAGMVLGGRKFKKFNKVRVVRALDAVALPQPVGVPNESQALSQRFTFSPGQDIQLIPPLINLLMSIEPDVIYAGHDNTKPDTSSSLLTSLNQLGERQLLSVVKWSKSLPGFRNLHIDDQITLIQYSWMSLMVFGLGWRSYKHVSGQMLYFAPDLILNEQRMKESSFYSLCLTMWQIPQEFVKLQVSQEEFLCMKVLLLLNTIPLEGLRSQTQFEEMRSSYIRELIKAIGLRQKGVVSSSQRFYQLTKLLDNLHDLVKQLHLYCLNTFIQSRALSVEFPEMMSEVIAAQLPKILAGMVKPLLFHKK
Outline: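 PR-UAS-bla HEK 293T cells carrying a UAS-driven beta-lactamase reporter were seeded in medium with 2% charcoal-stripped FBS, preincubated 6 hr at 37C, then exposed to compounds in DMSO for 16 hr; agonism was read by LiveBLAzer B/G FRET fluorescence.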

[7] = biological target: Progesterone receptor (Homo sapiens) (UniProt P06401); experiment: qHTS assay to identify small molecule antagonists of the progesterone receptor (PR) signaling pathway (AID 1346795; active = well fitted inhibition curve with a large enough effect in the signal ratio in the repeat runs, not every such curve was filed as active; the % refers to the signal ratio; note: potency is the fitted concentration of half-maximal effect)
Outline: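 PR-UAS-bla HEK293T cells carrying a UAS-driven beta-lactamase reporter were plated in medium with 2% charcoal-stripped FBS and rested 6 hr at 37C. Compounds were added with 1 nM R5020 (final) for 16 hr, then FRET substrate loaded 2 hr at room temperature.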

[8] = qHTS assay to identify small molecule antagonists of the TGF-beta/Smad signaling pathway - cell viability counter screen (AID 1346824); note: nearly all actives have a fitted effect of over 50% in size
Outline: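 SBE-bla HEK 293T cells, incubated overnight, then compound plus 0.25 ng/mL TGF-beta1 (stock added) for 5 hr at 37 C. Viability was read in the same wells by CellTiter-Glo luminescence after 30 min at room temperature.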

[9] = qHTS assay to identify small molecule agonists of the TGF-beta/Smad signaling pathway (AID 1346859; active = well fitted activation curve with a large enough effect in the signal ratio in the repeat runs, not every such curve was filed as active; the % refers to the signal ratio; note: series mostly up to about 77 µM)
Outline: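 HEK 293T cells stably carrying a beta-lactamase reporter driven by the Smad binding element were seeded overnight, exposed to DMSO-dissolved compounds for 5 hr at 37 C, 5% CO2, then loaded with FRET substrate for 2 hr at room temperature.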

[10] = biological target: Thyrotropin-releasing hormone receptor (Homo sapiens) (UniProt P34981); experiment: qHTS assay to identify small molecule antagonists of the thyrotropin-releasing hormone receptor (TRHR) signaling pathway (AID 1346877; active = well fitted inhibition curve with a large enough effect in the repeat runs, not every such curve was filed as active; note: series mostly up to about 51 µM)
Sequence of Thyrotropin-releasing hormone receptor (Homo sapiens) (P34981 whole entry, looked up): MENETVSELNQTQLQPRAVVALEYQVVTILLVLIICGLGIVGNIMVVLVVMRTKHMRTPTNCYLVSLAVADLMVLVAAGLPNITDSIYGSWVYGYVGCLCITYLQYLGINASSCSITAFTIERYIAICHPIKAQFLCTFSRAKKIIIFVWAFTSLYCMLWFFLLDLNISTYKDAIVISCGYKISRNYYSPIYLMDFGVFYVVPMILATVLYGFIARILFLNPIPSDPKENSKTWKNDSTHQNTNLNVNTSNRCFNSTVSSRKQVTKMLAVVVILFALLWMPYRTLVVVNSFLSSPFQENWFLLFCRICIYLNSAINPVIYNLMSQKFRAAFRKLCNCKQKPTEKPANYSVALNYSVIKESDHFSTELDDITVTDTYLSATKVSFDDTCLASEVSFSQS
Outline: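 TRHR-expressing HEK293 cells were seeded, cultured 18 h at 37 °C, then loaded with calcium dye for 2 h. Compounds were pre-incubated 5 min at room temperature before 1 nM TRH (final) was added, and kinetic fluorescence was recorded for 3 min.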

[11] = biological target: Thyrotropin-releasing hormone receptor (Homo sapiens) (UniProt P34981); experiment: qHTS assay to identify small molecule agonists of the thyrotropin-releasing hormone receptor (TRHR) signaling pathway (AID 1346891; calls by dose curve; note: series mostly up to about 58 µM)
Outline: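 TRHR-expressing HEK293 cells were plated 18 h at 37 °C/5% CO2, loaded with calcium dye 2 h at 37 °C, then given compound in DMSO; fluorescence was read kinetically for 3 min at 1 s intervals.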

[12] = Human pregnane X receptor (PXR) small molecule agonists, qHTS cell viability counter screen (AID 1346977); note: nearly all actives have a fitted effect of over 50% in size; note: potency is the fitted concentration of half-maximal effect
Outline: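 PXR-Luc HepG2 cells in medium with 5% charcoal-stripped FBS were pre-incubated 5hr, then exposed to compounds for 24hr at 37C. Viability was read in the same wells by CellTiter-Fluor fluorescence, reagent added after 23hr with a 1hr incubation.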

[13] = qHTS assay to identify small molecule agonists or antagonists of the thyroid stimulating hormone receptor (TSHR) signaling pathway - wild type cell line counter screen (AID 1259384; calls by dose curve)
Outline: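 Wild-type Hek293 cells, 800/well, 18 h at 37C, then compound with Ro20-1724 for 30 min RT. cAMP by HTRF (cAMP-d2/anti-cAMP cryptate), 1 h RT, fluorescence read. 15 concentrations, triplicates.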

[14] = qHTS assay to identify small molecule antagonists of the progesterone receptor (PR) signaling pathway - cell viability counter screen (AID 1346798); note: series mostly up to about 92 µM; nearly all actives have a fitted effect of over 50% in size
Outline: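 PR-UAS-bla HEK293T cells in medium with 2% charcoal-stripped FBS were treated with compounds plus R5020 for 16 hr at 37C. Cell viability was then read by CellTiter-Glo luminescence after 30 min at room temperature in the same wells.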

[15] = qHTS assay to identify small molecule agonists of the progesterone receptor (PR) signaling pathway - cell viability counter screen (AID 1346799; calls by dose curve; note: nearly all actives have a fitted effect of over 45% in size)
Outline: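 PR-UAS-bla HEK293T cells, 3,000 per well in medium with 2% charcoal-stripped FBS, were preincubated 6 hr at 37C, then exposed to compounds for 16 hr; viability was read as CellTiter-Glo luminescence after 30 min at room temperature.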

[16] = qHTS assay to identify small molecule agonists of the TGF-beta/Smad signaling pathway - cell viability counter screen (AID 1346829); note: top concentration of the series differs between compounds; nearly all actives have a fitted effect of over 45% in size
Outline: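 Tox21 qHTS format: SBE-bla HEK 293T cells treated with DMSO-dissolved compounds for 5 hr; CellTiter-Glo luminescence after 30 min at room temperature.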

[17] = biological target: Estrogen receptor (Homo sapiens) (UniProt P03372); experiment: qHTS assay to identify small molecule agonists of the estrogen receptor alpha (ER-alpha) signaling pathway in the presence of an antagonist (AID 1259383; calls by dose curve; note: nearly all actives have a fitted effect of over 15% in size; note: potency is the fitted concentration of half-maximal effect; for activation: top concentration of the series differs between compounds)
Sequence of Estrogen receptor (Homo sapiens) (P03372 whole entry, looked up): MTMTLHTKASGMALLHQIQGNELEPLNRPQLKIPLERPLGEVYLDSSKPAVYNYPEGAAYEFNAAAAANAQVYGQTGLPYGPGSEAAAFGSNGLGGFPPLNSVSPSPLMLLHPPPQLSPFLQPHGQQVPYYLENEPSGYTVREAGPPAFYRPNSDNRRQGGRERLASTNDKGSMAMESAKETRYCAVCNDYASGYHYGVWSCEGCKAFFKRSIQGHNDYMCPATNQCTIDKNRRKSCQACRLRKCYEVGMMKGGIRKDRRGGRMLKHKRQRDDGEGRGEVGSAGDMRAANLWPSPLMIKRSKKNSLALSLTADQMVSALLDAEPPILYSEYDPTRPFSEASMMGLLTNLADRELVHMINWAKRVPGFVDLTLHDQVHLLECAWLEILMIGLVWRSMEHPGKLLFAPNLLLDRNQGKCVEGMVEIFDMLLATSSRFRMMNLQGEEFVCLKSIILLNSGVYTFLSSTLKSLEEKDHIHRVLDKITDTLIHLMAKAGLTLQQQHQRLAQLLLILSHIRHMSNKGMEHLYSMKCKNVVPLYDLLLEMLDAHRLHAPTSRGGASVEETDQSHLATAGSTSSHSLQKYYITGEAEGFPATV
Outline: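 VM7Luc4E2 cells (endogenous full-length ER-alpha, 4×ERE-luciferase) were precultured 5 days in phenol red-free medium with 10% charcoal-stripped FBS, given 10.0nM ICI-182,780 (final), then treated with compounds at 15 concentrations for 22hr at 37C; luminescence read with ONE-Glo.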

[18] = biological target: Estrogen receptor beta (Homo sapiens) (UniProt Q92731); experiment: qHTS assay to identify small molecule antagonists of the estrogen receptor beta (ER-beta) signaling pathway (AID 1259378; active = well fitted inhibition curve with a large enough effect in the signal ratio in the repeat runs, not every such curve was filed as active; the % refers to the signal ratio; note: potency is the fitted concentration of half-maximal effect)
Sequence of Estrogen receptor beta (Homo sapiens) (Q92731 whole entry, looked up): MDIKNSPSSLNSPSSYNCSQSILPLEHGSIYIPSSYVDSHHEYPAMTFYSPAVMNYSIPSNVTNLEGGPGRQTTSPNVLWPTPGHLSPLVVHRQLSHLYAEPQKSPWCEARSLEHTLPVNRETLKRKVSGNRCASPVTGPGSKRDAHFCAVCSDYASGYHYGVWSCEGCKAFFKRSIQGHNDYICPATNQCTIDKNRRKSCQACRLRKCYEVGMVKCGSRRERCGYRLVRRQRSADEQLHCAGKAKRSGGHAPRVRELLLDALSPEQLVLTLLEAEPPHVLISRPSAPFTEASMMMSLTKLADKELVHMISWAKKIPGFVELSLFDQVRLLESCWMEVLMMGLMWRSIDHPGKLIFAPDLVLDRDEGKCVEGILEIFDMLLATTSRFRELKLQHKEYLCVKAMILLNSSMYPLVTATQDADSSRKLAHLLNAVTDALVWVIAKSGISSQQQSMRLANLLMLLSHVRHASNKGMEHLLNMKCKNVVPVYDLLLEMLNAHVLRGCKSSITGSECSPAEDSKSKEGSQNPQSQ
Outline: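 ER-beta-UAS-bla HEK293T cells in 2% charcoal-stripped FBS medium treated with compound plus 1nM final 17-beta-estradiol for 16 hr at 37C. Beta-lactamase reporter read by FRET substrate fluorescence after 2 hours at room temperature.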

[19] = biological target: Androgen receptor (Homo sapiens) (UniProt P10275); experiment: qHTS assay to identify small molecule agonists of the androgen receptor (AR) signaling pathway in the presence of an antagonist (AID 1259381; calls by dose curve; note: nearly all actives have a fitted effect of over 15% in size)
Sequence of Androgen receptor (Homo sapiens) (P10275 whole entry, looked up): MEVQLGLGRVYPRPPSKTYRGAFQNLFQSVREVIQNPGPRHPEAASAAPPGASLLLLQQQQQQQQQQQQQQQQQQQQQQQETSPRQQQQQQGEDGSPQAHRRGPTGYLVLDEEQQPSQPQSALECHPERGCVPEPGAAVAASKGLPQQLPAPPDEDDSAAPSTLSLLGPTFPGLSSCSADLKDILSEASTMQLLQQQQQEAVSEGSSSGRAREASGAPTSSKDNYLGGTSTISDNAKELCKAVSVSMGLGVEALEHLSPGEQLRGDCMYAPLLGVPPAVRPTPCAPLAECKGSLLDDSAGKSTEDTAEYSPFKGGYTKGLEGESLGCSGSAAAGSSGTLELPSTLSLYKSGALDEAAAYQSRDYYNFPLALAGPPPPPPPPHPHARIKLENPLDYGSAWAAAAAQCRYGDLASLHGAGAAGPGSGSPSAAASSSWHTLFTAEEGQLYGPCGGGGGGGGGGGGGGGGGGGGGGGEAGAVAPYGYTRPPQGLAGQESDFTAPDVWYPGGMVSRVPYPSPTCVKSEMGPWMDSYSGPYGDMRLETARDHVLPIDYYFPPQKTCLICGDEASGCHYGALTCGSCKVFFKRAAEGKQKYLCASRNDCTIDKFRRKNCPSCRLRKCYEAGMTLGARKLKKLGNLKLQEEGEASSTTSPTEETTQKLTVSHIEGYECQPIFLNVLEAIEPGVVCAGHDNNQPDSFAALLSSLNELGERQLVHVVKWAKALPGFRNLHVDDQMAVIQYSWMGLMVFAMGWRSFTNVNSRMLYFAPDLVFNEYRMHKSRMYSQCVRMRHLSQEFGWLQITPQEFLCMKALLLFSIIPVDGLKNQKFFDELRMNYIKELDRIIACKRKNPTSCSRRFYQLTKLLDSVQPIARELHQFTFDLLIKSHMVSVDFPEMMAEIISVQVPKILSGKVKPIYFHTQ
Outline: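 MDA-kb2 human breast carcinoma cells carrying an MMTV-luciferase reporter (AR- and GR-responsive) were treated with compounds at 15 concentrations plus 3.0uM final nilutamide for 16hr at 37C without CO2; luminescence was read after ONE-Glo addition.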

Measured: Potency

O=C(O)Cc1cccc2ccccc12
inactive and 1.37 µM (active): [6]
not listed: [13] | [14] | [15] | [16] | [17] | [18] | [19]
inactive: all other assays above

CC(C)=CCC/C(C)=C/CO
not listed: [1] | [10] | [11] | [17] | [18] | [19]
inactive: all other assays above

O=[N+]([O-])c1ccc(O)cc1
active: [5] 56.6 µM and 43.3 µM and 48.6 µM | [12] 44.7 µM and 48.6 µM
not listed: [1] | [10] | [11] | [16] | [18] | [19]
inactive: all other assays above

CC(C)CC(C)CC(O)CC(C)C (centres undefined)
not listed: [4] | [13] | [15] | [17] | [18] | [19]
inactive: all other assays above

O=C1OC(c2ccc(O)cc2)(c2ccc(O)cc2)c2ccccc21
active: [18] 15.4 µM | [7] 24.3 µM
54.1 µM (active) and inactive: [2]
50.1 µM (active) and inactive: [12]
not listed: [3] | [10] | [11] | [15] | [17]
inactive: all other assays above

CCCCCCCCOc1ccc(C(=O)c2ccccc2)c(O)c1
not listed: [11] | [18] | [19]
inactive: all other assays above

C=C(C)C(N)=O
not listed: [18] | [19]
inactive: all other assays above

O=C(O)CN(CC(=O)O)CC(=O)O
not listed: [3] | [15] | [18] | [19]
inactive: all other assays above

CCCCOCCOCCOC(C)=O
not listed: [4] | [11] | [13] | [15] | [18] | [19]
inactive: all other assays above

C#C[C@]1(O)CC[C@H]2[C@@H]3CCc4cc(O)ccc4[C@H]3CC[C@@]21C
54.1 µM (active) and inactive: [3]
active: [2] 60.7 µM and 48.6 µM | [6] 0.271 µM
inactive: [1] | [13] | [4] | [5] | [8] | [16] | [9] | [10] | [12]

CC1=C(/C=C/C(C)=C/C=C/C(C)=C/C(=O)O)C(C)(C)CCC1
active: [2] 19.4 µM and 21.7 µM and 15 µM
not listed: [1] | [4] | [13] | [16] | [18] | [19]
inactive: all other assays above

CC(=O)/C=C/C1=C(C)CCCC1(C)C
not listed: [1] | [4] | [11] | [13] | [18] | [19]
inactive: all other assays above

C#C[C@]1(O)CC[C@H]2[C@@H]3CCC4=CC(=O)CC[C@@H]4[C@H]3CC[C@@]21CC
inactive: [2] | [3] | [13] | [4] | [5] | [7] | [14] | [8] | [9] | [12]
active: [17] 6.87 µM and 8.63 µM and 8.41 µM

Nc1ccc(N=Nc2ccccc2)c(N)n1
active: [18] 54.5 µM | [17] 1.93 µM and 3.76 µM | [5] 30.8 µM and 24.3 µM and 26.6 µM | [7] 43.3 µM
not listed: [1] | [2] | [11] | [12] | [15] | [19]
inactive: all other assays above

O=C(OCc1ccccc1)c1ccccc1
not listed: [3] | [10] | [11] | [16] | [17] | [18] | [19]
inactive: all other assays above

CC(=O)CCC(C)C
not listed: [1] | [11] | [15] | [18] | [19]
inactive: all other assays above
